Screening results from PubChem BioAssay.
DRD3 antagonist – blocks the human D3 dopamine receptor; P35462; D3R cells, DiscoveRx beta-arrestin luminescence, antagonist mode; hits give low values; max response, negative = inhibition, %; 360,000 compounds, 2.5% hits; AID 652054; in the data active = max response below about -50%; inconclusive = no clear call, values can overlap the other calls; note: % is set by controls: 0 for no effect and ±100 for the full control effect
Target sequence (P35462 whole entry, looked up): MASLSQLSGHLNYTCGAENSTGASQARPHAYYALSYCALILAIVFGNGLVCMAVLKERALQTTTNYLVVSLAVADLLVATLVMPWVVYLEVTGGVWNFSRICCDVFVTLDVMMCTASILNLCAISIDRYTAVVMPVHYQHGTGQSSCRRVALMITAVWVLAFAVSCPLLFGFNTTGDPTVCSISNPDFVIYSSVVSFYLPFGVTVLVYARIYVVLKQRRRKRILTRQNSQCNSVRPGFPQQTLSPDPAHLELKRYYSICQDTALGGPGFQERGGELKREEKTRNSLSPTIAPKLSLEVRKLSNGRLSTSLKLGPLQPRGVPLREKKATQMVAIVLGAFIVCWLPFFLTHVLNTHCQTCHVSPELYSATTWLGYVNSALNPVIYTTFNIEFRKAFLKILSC
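Cells expressing the human receptor were seeded at 1500 cells/well, incubated overnight at 37 degrees C in 5% CO2, then exposed to library compounds with dopamine controls for 90 minutes at 37 degrees C before luminescent detection.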
D1 ag – activates the human D1 dopamine receptor; activation, % at 2 µM; P21728; 360,000 compounds, 1% hits; HEK293 T-REx D1 cells, calcium flux, agonist mode; in the data active = activation above about 30%; note: 0% is about no effect
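Agonism was scored from calcium flux recorded over 180 s (1 read/s) after pintool compound addition, following a 10-cycle baseline. Cells were inducible force-coupled HEK293 TREx D1, plated overnight at 30 C and loaded with no-wash calcium dye.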
DRD3 agonist – agonists of human D3 dopamine receptor. 410,000 compounds, 0.58% hits. P35462. max activation, %. D3R DiscoveRx beta-arrestin cells, luminescence, 90 min. AID 652048; in the data active = max activation above about 30%; note: 0% is about no effect
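Cells at 1500/well, incubated overnight, then treated with pinned compounds (dopamine as control) for 90 min at 37 degrees C. DiscoveRx reagent added for 30 - 60 minutes at room temperature; luminescence read.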
D1 PAM – potentiators of human D1 dopamine receptor. P21728. HEK293 TREx D1 cells, calcium flux, dopamine EC20 potentiation. potentiation, % at 10 µM. 360,000 compounds, 0.036% hits; in the data active = potentiation above about 30%; note: 0% is about no effect
D1 antagonist – antagonists of human D1 dopamine receptor; P21728; activity change, negative = inhibition, % at 10 µM; 360,000 compounds, 3.2% hits; HEK293 TREx D1 cells, calcium flux, dopamine EC80; hits give low values; in the data active = activity change below about -30%; note: % is set by controls: 0 for no effect and ±100 for the full control effect
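Kinetic fluorescence of a calcium dye serves as the read-out. D1-expressing Hek293 Trex cells, induced overnight at 30 C, are exposed to compound for 180 s before an EC80 dopamine addition, then read 180 s further.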
* hit, by the source's call; ? = inconclusive; · = no result given. Most compounds without a hit are left out; they make up all but 6% or so of the library.

SMILES	DRD3 antagonist	D1 ag	DRD3 agonist	D1 PAM	D1 antagonist
Cc1cc(NC(=O)c2cccc(S(=O)(=O)N3CCCCCC3)c2)n(-c2ccccn2)n1	-55*	2	-7	9	6
O=C(/C=C/c1ccccc1)NC(NC(=S)Nc1ccc(Cl)cc1)C(Cl)(Cl)Cl (configuration not stated)	-19	6	-6	-3	-3
Cc1nc2ccccc2c2oc(C(=O)NCCCN3CCCC(C)C3)cc12 (configuration not stated)	-77*	2	-17	-3	-23
Cc1ccccc1CC1C(=O)Nc2ccc(Br)cc21 (configuration not stated)	·	48*	10	32*	3
Cc1ccnc2c1ccc1cccnc12	-95*	1	-29	-3	-1
CC1(C)OC[C@@H]2O[C@@]3(C(=O)O)OC(C)(C)O[C@H]3[C@@H]2O1	·	·	4	·	·
COc1cccc(C(C(=O)NCc2ccco2)N(C(=O)Cn2nnc3ccccc32)C2CC2)c1OC (configuration not stated)	-53*	3	1	-4	0
O=C(c1cc(-c2ccc(Cl)cc2)on1)N(Cc1cccc(F)c1)Cc1ccco1	·	33*	-11	0	-4
Cc1c(CNC2CCC(C)CC2)c(C(=O)O)c(C)n1Cc1ccc(Cl)cc1 (configuration not stated)	·	2	-8	-1	2
Cc1cc(OCC(=O)NC2CCN(Cc3ccccc3)CC2)c2c(C)cc(=O)oc2c1	-63*	6	-20	-3	10
O=C(NCc1cccc(F)c1)c1cccc(NC(=O)c2nsc3ccccc23)c1	·	5	6	-3	13
CC1(COc2ccc(CC3SC(=O)NC3=O)cc2)CCCCC1 (configuration not stated)	·	·	-5	·	·
Cc1c(C(=O)NCCSCc2ccccc2Cl)cccc1[N+](=O)[O-]	13	5	19	-3	-14
CCC(=O)N1c2ccccc2CC1C(=O)NCCc1ccc(OC)c(OC)c1 (configuration not stated)	·	1	-11	0	2
CN1CCN(c2ncc3c(n2)CCN(Cc2ccc(Br)s2)C3)CC1	·	9	-20	-1	-41*
CCc1ccc(NC(=O)CN2C(=O)C3CCCN3c3ccc(S(=O)(=O)N(CC)CC)cc32)cc1 (configuration not stated)	·	6	-2	-3	12
CCCCCn1c(CN2CCN(c3ccc(OC)cc3)CC2)nc2c1c(=O)[nH]c(=O)n2C	·	0	-17	-1	2
O=C(NC(Cc1ccccc1)c1nc2ccccc2[nH]1)c1ccc(Cl)c([N+](=O)[O-])c1 (configuration not stated)	-63*	7	-19	-3	-17
Cc1cccc2sc(N(CCCN(C)C)C(=O)COc3ccc(Cl)cc3)nc12	2	18	6	-3	-8
CSc1ccc(/C=N/n2c(Cc3ccc(Br)cc3)n[nH]c2=S)cc1	?	1	-8	1	-4
O=C(c1cccs1)N1CCC(N2CCN(c3ccccc3)CC2)CC1	?	2	47*	-3	-4
Cn1c(Oc2ccc(Cl)cc2)nc2c1c(=O)n(Cc1ccc(F)cc1)c(=O)n2C	·	4	4	5	-29
Cc1cccc(NC(=O)c2ccccc2O)c1C	8	18	-2	-8	-32*
O=C(CNC(=O)Cc1ccccc1)NCc1cccc(C(F)(F)F)c1	5	1	1	·	1
COc1ccc(CN2CCC(C(=O)NC(C)c3cccc4ccccc34)CC2)cc1 (configuration not stated)	?	·	-10	·	·
SMILES	DRD3 antagonist	D1 ag	DRD3 agonist	D1 PAM	D1 antagonist
CC(C)(C)c1nc(CN2CCCCC2)cc(CN2CCCCC2)c1O	-72*	10	2	-1	1
O=C(Nc1nc(-c2cccs2)cs1)c1cccc(S(=O)(=O)N2CCCCC2)c1	-69*	4	-7	-4	7
N#CC1=C(N)S[C@@H](C(=O)c2ccc(F)cc2)[C@@H]1c1cccs1	24	3	0	-8	-43*
CCCCCOc1ccc(C(=O)N(Cc2ccco2)C2CCS(=O)(=O)C2)cc1 (configuration not stated)	7	1	30*	4	1
CC(c1ccccc1)N1CCC(CNC(=S)Nc2cccc(Cl)c2)C1 (configuration not stated)	?	45*	-11	-4	-54*
COc1ccc(NC(=O)CSC2=Nc3ccccc3C3=NC(CC(=O)NCc4ccc5c(c4)OCO5)C(=O)N23)cc1 (configuration not stated)	·	-1	-7	-2	8
